Source: the supplement of paper PMC7765376
In all, about 1,500 compounds were measured (“Excess HSA synergy score (sum over dose matrix of excess over highest single agent)”: median about 43, lowest 2% from about -900 on). Many of the other results were omitted from the sample, so the lowest values are more common in it than they were.

Test system: PEO-1
Experiment: Excess HSA synergy score (sum over dose matrix of excess over highest single agent) (score (summed % response)); higher = less synergy / more antagonism (negative = synergy)
Settings: 72 h, read-out: viability/apoptosis luminescence (CellTiter-Glo or Caspase3-Glo / not stated per table)
[1] = matrix design: 6x6, 5-fold dilutions (primary screen)
[2] = matrix design: 10x10, 9-step dilutions (confirmatory)

Compound	Excess HSA synergy score [1]	Excess HSA synergy score [2]
CCCS(=O)(=O)Nc1ccc(F)c(C(=O)c2c[nH]c3ncc(Cl)cc23)c1F + CC[C@H](NC(=O)[C@H](C)NC)C(=O)N1C[C@@H](O)C[C@H]1Cc1c(-c2[nH]c3cc(F)ccc3c2C[C@@H]2C[C@H](O)CN2C(=O)[C@H](CC)NC(=O)[C@H](C)NC)[nH]c2cc(F)ccc12 [Birinapant]	-164	
CCOC(=O)[C@@H](N)CCC(=O)N[C@@H](CSCc1ccccc1)C(=O)N[C@@H](C(=O)OCC)c1ccccc1 [Ezatiostat] + CC[C@H](NC(=O)[C@H](C)NC)C(=O)N1C[C@@H](O)C[C@H]1Cc1c(-c2[nH]c3cc(F)ccc3c2C[C@@H]2C[C@H](O)CN2C(=O)[C@H](CC)NC(=O)[C@H](C)NC)[nH]c2cc(F)ccc12 [Birinapant]	49.2	
COc1cc(-c2nn([C@H]3CC[C@H](N4CCN(C(C)=O)CC4)CC3)c3ncnc(N)c23)ccc1NC(=O)c1cc2ccccc2n1C + CC[C@H](NC(=O)[C@H](C)NC)C(=O)N1C[C@@H](O)C[C@H]1Cc1c(-c2[nH]c3cc(F)ccc3c2C[C@@H]2C[C@H](O)CN2C(=O)[C@H](CC)NC(=O)[C@H](C)NC)[nH]c2cc(F)ccc12 [Birinapant]	112	
Cc1[nH]c(/C=C2\C(=O)Nc3ccc(S(=O)(=O)Cc4c(Cl)cccc4Cl)cc32)c(C)c1C(=O)N1CCC[C@@H]1CN1CCCC1 + CC[C@H](NC(=O)[C@H](C)NC)C(=O)N1C[C@@H](O)C[C@H]1Cc1c(-c2[nH]c3cc(F)ccc3c2C[C@@H]2C[C@H](O)CN2C(=O)[C@H](CC)NC(=O)[C@H](C)NC)[nH]c2cc(F)ccc12 [Birinapant]	-132	
Nc1ccc(-c2ccc3ncc4ccc(=O)n(-c5cccc(C(F)(F)F)c5)c4c3c2)cn1 [Torin-2] + CC[C@H](NC(=O)[C@H](C)NC)C(=O)N1C[C@@H](O)C[C@H]1Cc1c(-c2[nH]c3cc(F)ccc3c2C[C@@H]2C[C@H](O)CN2C(=O)[C@H](CC)NC(=O)[C@H](C)NC)[nH]c2cc(F)ccc12 [Birinapant]	-80.4	-999
COc1ccc(OC)c(-c2nnc3ccc(-c4ccc(OC)c(O[C@@H]5CCOC5)c4)nn23)c1 + CC[C@H](NC(=O)[C@H](C)NC)C(=O)N1C[C@@H](O)C[C@H]1Cc1c(-c2[nH]c3cc(F)ccc3c2C[C@@H]2C[C@H](O)CN2C(=O)[C@H](CC)NC(=O)[C@H](C)NC)[nH]c2cc(F)ccc12 [Birinapant]	-150	
CCC(=O)N1CCN(c2ccc(-n3c(=O)ccc4cnc5ccc(-c6cnc7ccccc7c6)cc5c43)cc2C(F)(F)F)CC1 [Torin-1] + CC[C@H](NC(=O)[C@H](C)NC)C(=O)N1C[C@@H](O)C[C@H]1Cc1c(-c2[nH]c3cc(F)ccc3c2C[C@@H]2C[C@H](O)CN2C(=O)[C@H](CC)NC(=O)[C@H](C)NC)[nH]c2cc(F)ccc12 [Birinapant]	-195	
c1cc(-c2sc(-c3ccncc3)c(-c3ccncc3)c2-c2ccncc2)ccn1 + CC[C@H](NC(=O)[C@H](C)NC)C(=O)N1C[C@@H](O)C[C@H]1Cc1c(-c2[nH]c3cc(F)ccc3c2C[C@@H]2C[C@H](O)CN2C(=O)[C@H](CC)NC(=O)[C@H](C)NC)[nH]c2cc(F)ccc12 [Birinapant]	153	
N#CCNC(=O)c1ccc(-c2ccnc(Nc3ccc(N4CCOCC4)cc3)n2)cc1 [Momelotinib] + CC[C@H](NC(=O)[C@H](C)NC)C(=O)N1C[C@@H](O)C[C@H]1Cc1c(-c2[nH]c3cc(F)ccc3c2C[C@@H]2C[C@H](O)CN2C(=O)[C@H](CC)NC(=O)[C@H](C)NC)[nH]c2cc(F)ccc12 [Birinapant]	-152	
C=CC(=O)Nc1cccc(Sc2nc(Nc3ccc(N4CCN(C)CC4)cc3)ncc2Cl)c1 + CC[C@H](NC(=O)[C@H](C)NC)C(=O)N1C[C@@H](O)C[C@H]1Cc1c(-c2[nH]c3cc(F)ccc3c2C[C@@H]2C[C@H](O)CN2C(=O)[C@H](CC)NC(=O)[C@H](C)NC)[nH]c2cc(F)ccc12 [Birinapant]	73.6	
Cc1nc(N)sc1-c1ccnc(Nc2ccc(N3CCOCC3)cc2)n1 + CC[C@H](NC(=O)[C@H](C)NC)C(=O)N1C[C@@H](O)C[C@H]1Cc1c(-c2[nH]c3cc(F)ccc3c2C[C@@H]2C[C@H](O)CN2C(=O)[C@H](CC)NC(=O)[C@H](C)NC)[nH]c2cc(F)ccc12 [Birinapant]	9.08	
NC(=O)c1cccc(-c2cccc(OC(=O)NC3CCCCC3)c2)c1 + CC[C@H](NC(=O)[C@H](C)NC)C(=O)N1C[C@@H](O)C[C@H]1Cc1c(-c2[nH]c3cc(F)ccc3c2C[C@@H]2C[C@H](O)CN2C(=O)[C@H](CC)NC(=O)[C@H](C)NC)[nH]c2cc(F)ccc12 [Birinapant]	46.3	
CNc1nccc(-c2cccnc2Oc2cc(C(=O)Nc3cccc(C(F)(F)F)c3)ccc2C)n1 + CC[C@H](NC(=O)[C@H](C)NC)C(=O)N1C[C@@H](O)C[C@H]1Cc1c(-c2[nH]c3cc(F)ccc3c2C[C@@H]2C[C@H](O)CN2C(=O)[C@H](CC)NC(=O)[C@H](C)NC)[nH]c2cc(F)ccc12 [Birinapant]	73.8	
CN1CCC(COc2cnc(-c3cccc(Cn4nc(-c5cccc(C#N)c5)ccc4=O)c3)nc2)CC1 + CC[C@H](NC(=O)[C@H](C)NC)C(=O)N1C[C@@H](O)C[C@H]1Cc1c(-c2[nH]c3cc(F)ccc3c2C[C@@H]2C[C@H](O)CN2C(=O)[C@H](CC)NC(=O)[C@H](C)NC)[nH]c2cc(F)ccc12 [Birinapant]	19.6	
Cc1nc(Nc2ncc(C(=O)Nc3c(C)cccc3Cl)s2)cc(N2CCN(CCO)CC2)n1 [Dasatinib] + CC[C@H](NC(=O)[C@H](C)NC)C(=O)N1C[C@@H](O)C[C@H]1Cc1c(-c2[nH]c3cc(F)ccc3c2C[C@@H]2C[C@H](O)CN2C(=O)[C@H](CC)NC(=O)[C@H](C)NC)[nH]c2cc(F)ccc12 [Birinapant]	-329	-1400
Cc1[nH]c(/C=C2\C(=O)Nc3ccc(S(=O)(=O)N(C)c4cccc(Cl)c4)cc32)c(C)c1C(=O)N1CCN(C)CC1 + CC[C@H](NC(=O)[C@H](C)NC)C(=O)N1C[C@@H](O)C[C@H]1Cc1c(-c2[nH]c3cc(F)ccc3c2C[C@@H]2C[C@H](O)CN2C(=O)[C@H](CC)NC(=O)[C@H](C)NC)[nH]c2cc(F)ccc12 [Birinapant]	-71.9	
O=c1cc(-c2ccccc2)oc2cc(O)cc(O)c12 [5,7-Dihydroxyflavone] + CC[C@H](NC(=O)[C@H](C)NC)C(=O)N1C[C@@H](O)C[C@H]1Cc1c(-c2[nH]c3cc(F)ccc3c2C[C@@H]2C[C@H](O)CN2C(=O)[C@H](CC)NC(=O)[C@H](C)NC)[nH]c2cc(F)ccc12 [Birinapant]	-131	
Cn1cc(-c2ccc3nnc(Sc4ccc5ncccc5c4)n3n2)cn1 + CC[C@H](NC(=O)[C@H](C)NC)C(=O)N1C[C@@H](O)C[C@H]1Cc1c(-c2[nH]c3cc(F)ccc3c2C[C@@H]2C[C@H](O)CN2C(=O)[C@H](CC)NC(=O)[C@H](C)NC)[nH]c2cc(F)ccc12 [Birinapant]	117	
CN1CCCN(C(=O)c2cccc(-c3ccc(/C=C4/C(=O)Nc5ccc(Cl)cc54)o3)c2)CC1 + CC[C@H](NC(=O)[C@H](C)NC)C(=O)N1C[C@@H](O)C[C@H]1Cc1c(-c2[nH]c3cc(F)ccc3c2C[C@@H]2C[C@H](O)CN2C(=O)[C@H](CC)NC(=O)[C@H](C)NC)[nH]c2cc(F)ccc12 [Birinapant]	92.9	-1060
Cc1ccc(-c2ncn(-c3ccc(Nc4nccc(-c5cccc(N6CCOCC6)c5)n4)cc3)n2)cn1 + CC[C@H](NC(=O)[C@H](C)NC)C(=O)N1C[C@@H](O)C[C@H]1Cc1c(-c2[nH]c3cc(F)ccc3c2C[C@@H]2C[C@H](O)CN2C(=O)[C@H](CC)NC(=O)[C@H](C)NC)[nH]c2cc(F)ccc12 [Birinapant]	108	-998
CO[C@@H]1[C@H](N(C)C(=O)c2ccccc2)C[C@H]2O[C@]1(C)n1c3ccccc3c3c4c(c5c6ccccc6n2c5c31)C(=O)NC4=O [Stauprimide] + CC[C@H](NC(=O)[C@H](C)NC)C(=O)N1C[C@@H](O)C[C@H]1Cc1c(-c2[nH]c3cc(F)ccc3c2C[C@@H]2C[C@H](O)CN2C(=O)[C@H](CC)NC(=O)[C@H](C)NC)[nH]c2cc(F)ccc12 [Birinapant]	168	
C=C1CC[C@@H]2[C@](C)(CO)[C@H](O)CC[C@@]2(C)[C@@H]1C/C=C1/C(=O)OC[C@H]1O [Andrographolide] + CC[C@H](NC(=O)[C@H](C)NC)C(=O)N1C[C@@H](O)C[C@H]1Cc1c(-c2[nH]c3cc(F)ccc3c2C[C@@H]2C[C@H](O)CN2C(=O)[C@H](CC)NC(=O)[C@H](C)NC)[nH]c2cc(F)ccc12 [Birinapant]	12.7	
Cc1cc(Nc2cc(N3CCN(C)CC3)nc(Sc3ccc(NC(=O)C4CC4)cc3)n2)n[nH]1 [Tozasertib] + CC[C@H](NC(=O)[C@H](C)NC)C(=O)N1C[C@@H](O)C[C@H]1Cc1c(-c2[nH]c3cc(F)ccc3c2C[C@@H]2C[C@H](O)CN2C(=O)[C@H](CC)NC(=O)[C@H](C)NC)[nH]c2cc(F)ccc12 [Birinapant]	-170	
COc1cc(OC)cc(-c2ccc3ncc4ccc(=O)n(-c5ccc(N6CCNCC6)c(C(F)(F)F)c5)c4c3c2)c1 + CC[C@H](NC(=O)[C@H](C)NC)C(=O)N1C[C@@H](O)C[C@H]1Cc1c(-c2[nH]c3cc(F)ccc3c2C[C@@H]2C[C@H](O)CN2C(=O)[C@H](CC)NC(=O)[C@H](C)NC)[nH]c2cc(F)ccc12 [Birinapant]	160	
